# Screening data from PubChem BioAssay.
# A selection: hits, their analogues and other compounds. The true share with any hit is near 18%.
# TGFb inhibitor = TGF-b pathway inhibition; AID 588855; Potency, µM (series often up to 46.1 µM), inactives show top-dose activity, negative = inhibition, usual class: inhibitors; 1.2% of 410,000 active; HepG2 CAGA-GFP TGF-b/SMAD3 reporter, GFP fluorescence, 18 h; TGF-beta stimulated, 500 pg/mL final; also: potency is read from the fitted curve at half-maximal effect; % is scaled to controls: 0 for no effect and ±100 for the full control effect; nearly all actives have a fitted effect of over 65% in size
#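 Inhibition was scored as loss of TGF-beta-induced (500 pg/mL final, 18 hours, 37 degrees C) GFP in HEPG2 cells carrying a CAGA-GFP reporter, in DMEM with 1% FBS. Well GFP was summed per cell; Activity was normalised to unstimulated and stimulated DMSO wells, then concentration-response fitting.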
# HepG2 viability = HepG2 cytotoxicity, counter-screen for TGF-b inhibitors. HepG2 CAGA-GFP viability, ATP luminescence, 18 h. Potency, µM (highest dose often 46.1 µM), inactives show top-dose activity change, negative = cytotoxicity, actives largely listed as cytotoxic. 0.76% of 410,000 active; also: potency is read from the fitted curve at half-maximal effect
#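 HepG2 CAGA-GFP cells (1000/well, DMEM with 1% FBS) received compound, then TGF-beta at 500 pg/mL final, and were incubated 18 hours at 37 degrees C. Viability was read by CellTiter-Glo luminescence. Media-only wells were set as complete cell-killing and DMSO as no toxicity.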
# TDP1 cell noCPT = qHTS for Inhibitors of human tyrosyl-DNA phosphodiesterase 1 (TDP1): qHTS in cells in absence of CPT; Potency, µM (top dose mostly 46.2 µM), for inactives: top-dose activity change, negative = growth inhibition, actives largely listed as inhibitors; 15% of 420,000 active; DT40 Tdp1-/- hTDP1 cells, no CPT, ATP luminescence, 48 h; AID 686978, 2013; also: potency is read from the fitted curve at half-maximal effect; % is scaled to controls: 0 for no effect and ±100 for the full control effect; nearly all actives have a fitted effect of over 55% in size
#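 Chicken DT40 Tdp1-/- cells stably complemented with human TDP1 were seeded at 400 cells/well with DMSO in place of 20 nM camptothecin. After compound pinning, cells grew at least 48 hr at 37 °C; viability read by CellTiter-Glo luminescence.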
# IL-1B inflam inh = blocks inflammasome-driven IL-1 beta release | 4.7% of 360,000 active | activity change, % at 57.5 µM | THP-1 LPS/ATP IL-1B secretion, AlphaLISA, 16 h; hits give low values | AID 743279; in the data active = activity change below about -50%; inconclusive = mostly about -30% to -49%; also: % is scaled to controls: 0 for no effect and ±100 for the full control effect
#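 THP-1 cells pretreated 1 hr with compounds (up to 57.5 uM final), then stimulated with LPS (250 ng/mL final) plus ATP (1.25 mM final); secreted IL-1B measured by AlphaLISA after 16 hr, decreased signal indicating inhibition.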
# DT40 TDP1 CPT = growth inhibition of DT40 Tdp1-/-;hTDP1 cells with camptothecin (screen for TDP1 inhibitors) | Potency, µM (series often up to 46.2 µM), inactives show at the highest dose activity change, negative = growth inhibition, most hits filed as inhibitors | chicken DT40 Tdp1-/-;hTDP1 cells + 20 nM CPT, ATP luminescence, 48 h | 12% of 420,000 active | AID 686979; also: potency is read from the fitted curve at half-maximal effect; % is scaled to controls: 0 for no effect and ±100 for the full control effect; nearly all actives have a fitted effect of over 55% in size
#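 Chicken DT40 Tdp1-/- cells complemented with human TDP1, 400 cells/well, exposed to compounds plus 20 nM camptothecin for at least 48 h at 37 C; viability read as ATP content by CellTiter-Glo luminescence.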
# TDP1 inh = TDP1 (human) enzyme inhibition; Q9NUW8; recombinant TDP1, AlphaScreen DNA substrate cleavage; Potency, µM (highest dose often 130 µM), for inactives: at the highest dose activity change, negative = inhibition, usual class: inhibitors; 0.28% of 350,000 active; AID 485290; also: potency is read from the fitted curve at half-maximal effect; % is scaled to controls: 0 for no effect and ±100 for the full control effect; nearly all actives have a fitted effect of over 40% in size
# Target sequence (Q9NUW8 whole entry, looked up): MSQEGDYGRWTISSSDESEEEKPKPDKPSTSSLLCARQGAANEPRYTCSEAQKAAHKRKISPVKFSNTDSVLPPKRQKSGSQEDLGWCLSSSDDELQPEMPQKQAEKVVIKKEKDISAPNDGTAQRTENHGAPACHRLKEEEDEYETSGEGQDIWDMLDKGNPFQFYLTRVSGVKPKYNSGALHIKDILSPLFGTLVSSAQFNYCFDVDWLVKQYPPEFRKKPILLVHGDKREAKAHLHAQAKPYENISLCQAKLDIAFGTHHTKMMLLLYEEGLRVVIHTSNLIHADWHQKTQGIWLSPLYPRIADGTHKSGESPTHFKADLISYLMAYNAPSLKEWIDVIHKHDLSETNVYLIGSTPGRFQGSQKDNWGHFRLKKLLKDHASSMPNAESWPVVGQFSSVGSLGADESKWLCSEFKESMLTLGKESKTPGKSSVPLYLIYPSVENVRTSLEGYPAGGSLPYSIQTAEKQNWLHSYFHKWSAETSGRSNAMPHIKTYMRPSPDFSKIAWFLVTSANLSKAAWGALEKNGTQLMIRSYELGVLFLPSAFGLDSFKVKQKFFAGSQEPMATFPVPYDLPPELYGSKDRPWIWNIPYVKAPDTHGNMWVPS
#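 Recombinant human Tdp1 (E. coli-expressed, 1 nM final) preincubated with compounds 15 min at room temperature, then 5'-biotin/3'-phosphotyrosine-FITC DNA substrate (15 nM final) added for 5 min. AlphaScreen beads (10 ug/ml final) added 10 min; cleavage lowers signal.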
# * = called active by the depositor; i = inactive; ? = inconclusive; . = no result shown; [ ] = another dose, or the depositor's remark. Unless noted, calls follow the shape of the dose curve; as a rule, active = well fitted curve in the direction sought with a large enough effect; inconclusive = small, poorly fitted or top-dose-only effect, or another doubt; inactive = no such curve, though single readings can be large; an effect the other way counts as inactive or inconclusive.
SMILES,TGFb inhibitor,HepG2 viability,TDP1 cell noCPT,IL-1B inflam inh,DT40 TDP1 CPT,TDP1 inh
CCC(=O)Nc1nonc1-c1nc2ccccc2n1Cc1ccccc1,7.0%,-47.4%,?,-10.8,?,-1.1%
C(=N\n1cnnc1)/c1ccc(OCc2ccccc2)cc1,22.1%,-20.0%,-3.5%,30.5,-14.6%,0.0%
O=S(=O)(Nc1ccc(C(F)(F)F)cc1)c1ccc2c(c1)OCCO2,?,-31.4%,.,.,.,2.1%
CCOc1cc(-c2nnc(SCC(=O)NCc3ccccc3)nc2-c2ccc(OC)c(OCC)c2)ccc1OC,-11.0%,-24.4%,3.26µM*,.,5.8µM*,-1.5%
C/C(=N\NC(N)=S)C1(C)CC2(CC(C)(C)OC2=O)C(=O)O1 (stereo not drawn),19.9%,2.2%,-3.8%,5.2,-3.8%,5.5%
CN(C)c1ccc(NC(=O)c2sc(SCC(=O)Nc3ccc(Br)cc3)nc2N)cc1,2.1%,2.2%,7.0%,-5.2,-9.6%,4.8%
Cc1ccc(C(=O)N/C(=C\c2ccc(-c3ccc(Cl)cc3)o2)C(=O)NCCCN(C)C)cc1,?,-105.1%,11.6µM*,-67.2*,11.6µM*,5.9%
COc1ccc(CCN2C(=O)c3ccccc3C2c2nnnn2Cc2ccccc2)cc1OC (stereo not drawn),.,.,?,15.1,?,.
OC(COCc1ccc2c(c1)OCO2)CN1CCC(Cc2ccccc2)CC1 (stereo not drawn),23.7%,-38.3%,?,-71.1*,?,2.7%
CC(C)SC1=NC(C)(C)C=C(/C=C/c2ccc(Cl)cc2Cl)N1,?,-43.2%,?,-113.1*,?,4.6%
COc1ccc(C(=O)NC(C)Cc2c[nH]c3ccccc23)cc1 (stereo not drawn),-6.3%,2.7%,?,2.2,?,.
CCOC(=O)C1CCN(C(=O)COC(=O)c2ccccc2C(=O)c2ccc(Cl)cc2)CC1,-7.4%,8.5%,-8.4%,-3.8,-5.9%,.
CN1CCN(S(=O)(=O)c2cccc(C(=O)Nc3ccccc3N3CCCC3)c2)CC1,1.9%,11.5%,-20.2%,i,-25.5%,5.4%
CC1Nc2ncnc(N3CCN(c4ccccn4)CC3)c2N(Cc2ccccc2)C1=O (stereo not drawn),-19.7%,3.7%,?,-8.9,?,.
Cc1oc(-c2ccc(Cl)cc2)nc1CN1CCCC(C(=O)NCCc2ccc(Cl)cc2)C1 (stereo not drawn),?,-40.0%,5.8µM*,.,7.31µM*,4.6%
Cc1nn(C(C)C(=O)Nc2cccc(F)c2)c(=O)c2c1sc1ccccc12 (stereo not drawn),9.2%,-0.3%,?,.,-16.8%,5.7%
COc1cccc(-c2onc3ccc(C(=O)/C=C/N(C)C)cc23)c1,21.0%,4.8%,16.4µM*,-66.5*,?,.
Cc1ccc(C(=O)C[n+]2ccc(Cc3ccccc3)cc2)cc1,3.6%,6.6%,5.8µM*,?,5.8µM*,-5.9%
CCN1CCN(Cc2ccc(NC(=O)c3ccc(C)c(NC(=O)C4=NN(c5ccccc5)C(=O)C4)c3)cc2C(F)(F)F)CC1,12.3%,-16.1%,?,16.5,?,6.2%
O=C(N/N=C/c1cc(Br)cc(Br)c1O)c1cccc(N2CCCC2=O)c1,-3.2%,-10.5%,1.46µM*,128.9,5.17µM*,12.1%
Cn1c(/C=N/NC(=O)c2ccccc2Br)nc2ccccc21,-7.5%,-19.4%,18.4µM*,-9.1,?,6.2%
O=C1c2[nH]nc(-c3ccccc3O)c2C(c2cccc(Cl)c2)N1Cc1ccco1 (stereo not drawn),?,11.2µM*,18.4µM*,-12.0,?,9.4%
COc1ccc(Cc2nc3ccc(C(=O)N4CCC[C@H]4CO)cc3o2)cc1,2.9%,-13.7%,-0.6%,2.6,?,2.4%
CN1CCN(CC(=O)Nc2cc(S(=O)(=O)N3CCOCC3)ccc2Cl)CC1,0.0%,-3.1%,1.1%,-1.0,-20.9%,3.7%
CCN1CCN(Cc2ccc(NC(=O)c3cc(NC(=O)C4=NN(c5ccccc5)C(=O)C4)cc(OC)c3)cc2C(F)(F)F)CC1,10.4%,-5.3%,?,-3.0,?,3.5%
SMILES,TGFb inhibitor,HepG2 viability,TDP1 cell noCPT,IL-1B inflam inh,DT40 TDP1 CPT,TDP1 inh
O=S1(=O)C[C@H](N2CCCC2)[C@@H](COCc2ccccc2)N1,2.5%,-1.3%,-2.2%,-24.0,0.1%,.
COC1=C(Br)C(=O)c2ncccc2C1=O,?,-51.9%,0.581µM*,-14.1,0.517µM*,.
COc1cc(C(=O)NCCCN2CCCC2=O)ccc1OCc1ccc(Cl)cc1Cl,0.0%,-41.8%,18.4µM*,-52.1*,13µM*,0.0%
O=C(NC1CC1)c1ccc2c(c1)N(Cc1ccc(Cl)cc1)CCS2,?,-22.3%,?,-17.1,?,4.4%
COc1cccc(OC)c1C(=O)OCc1c(-c2ccccc2)ncc2ccccc12,-15.9%,-7.4%,18.4µM*,-6.8,20.6µM*,2.3%
CCC(=O)Nc1ccc(CC)cc1-c1nc2ccccc2n(CC(=O)c2ccc(OC)cc2)c1=O,-5.2%,-20.0%,-24.8%,.,-23.6%,2.9%
COc1ccc(-n2nnnc2C2CCN(S(=O)(=O)c3cccc(Cl)c3C)CC2)cc1,?,-26.9%,25.9µM*,.,20.6µM*,-2.3%
CCN1C(=O)[C@H]2[C@@H](c3ccc(-c4ccccc4)cc3)N[C@@](CC(C)C)(C(=O)OC)[C@H]2C1=O,?,-16.6%,18.4µM*,-1.6,25.9µM*,-1.0%
O=[N+]([O-])c1cccc(/C=N/Nc2cc(Cl)nc(-c3ccccc3)n2)c1,-1.8%,-6.7%,20.6µM*,-77.1*,?,2.1%
O=C(Nc1cccc(S(=O)(=O)Nc2ccccc2F)c1)c1ccc2ccccc2n1,-10.1%,-11.1%,23.1µM*,-50.9*,?,5.0%
COc1ccc(/C=C/CN2CCC(CO)(Cc3ccccc3Cl)CC2)cc1,?,-30.2%,14.6µM*,-79.2*,?,3.6%
Cc1ccc(-c2nc(C(=O)NCCCN(C)C)cc3c2[nH]c2ccccc23)cc1,?,-69.1%,23.1µM*,-17.1,?,.
COc1cc(NC(=S)NC(=O)c2ccccc2F)ccc1NC(=O)c1cccs1,-7.6%,-4.1%,7.8%,?,0.7%,8.2%
O=C(N/N=C/c1ccc2c(c1)OCO2)c1sc2cc(Cl)ccc2c1Cl,-0.9%,1.4%,5.17µM*,21.4,5.8µM*,1.1%
COc1cc(OC)cc(C(=O)c2c(C)c(C#N)c3ccccn23)c1,4.2%,8.0%,2.31µM*,30.2,2.31µM*,.
Cc1c(C(=O)N/N=C/c2cccnc2)sc(N)c1C#N,10µM*,6.31µM*,-26.1%,-62.8*,-18.4%,.
